The panel holds about 83,000 compounds, 20% with a hit somewhere; the sample as a whole holds those more often.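 Cell lines were cultured in 96-well plates, exposed to a single compound concentration, and assessed for percent growth 48 hours later.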 A number with no mark means an inactive call. Active and inactive are the calls of the source. How the source made its calls: active means growth percent below 10; inactive means the rest.

Test systems include T-47D breast; BT-549 breast; MDA-MB-435 melanoma; SW-620 colon; MCF7 breast; HCT-116 colon; HCC-2998 colon; KM12 colon.
Test in all cases: NCI-60 one-dose screen, 48 h (100 = growth as untreated, 0 = no growth, -100 = all killed)
Conditions in all cases: 10 µM unless noted

With `COc1cc(-c2nnc(-c3nc(-c4cc(OC)c(OC)c(OC)c4)n4ccccc34)o2)ccc1N`, the growth with T-47D breast was 54.5%; in the test with BT-549 breast, 67.1%; with MDA-MB-435 melanoma it was 82.5%; with SW-620 colon, 87%; in the test on MCF7 breast it was 71.2%; in the test on HCT-116 colon, 54.2%. Also, the growth with HCC-2998 colon was 89.1%; in the test with KM12 colon, 68.3%.
For the compound `COc1cc2c(cc1OC)C(=O)/C(=C/c1cccc(OCC(=O)c3ccccc3)c1)C2`, the growth was 55.2% in the test on T-47D breast; 49.4% with BT-549 breast; 110% in the test on MDA-MB-435 melanoma; 74.6% in the test on SW-620 colon; 60.7% in the test on MCF7 breast; 64.6% with HCT-116 colon. Further, the growth in the test on HCC-2998 colon is 111%; in the test with KM12 colon, 170%.
For the compound `NS(=O)(=O)c1ccc(-n2nc(-c3ccc(Br)cc3)ccc2=O)cc1`, the growth with T-47D breast is 77% [100 µM]; with BT-549 breast, 38.6% [100 µM]; in the test with MDA-MB-435 melanoma it was 0.0656% [100 µM] (active); in the test on SW-620 colon, 63% [100 µM]; in the test on MCF7 breast, 74.8% [100 µM]; with HCT-116 colon it was 34.8% [100 µM]. Besides, the results for the growth with HCC-2998 colon and in the test on KM12 colon were 91.9% [100 µM] and 49.6% [100 µM], respectively.
For `COc1ccc2c(c1)c(CC(=O)[Se]C)c(C)n2C(=O)c1ccc(Cl)cc1`, the growth was 80.6% in the test with T-47D breast; -80.8% (active) in the test on BT-549 breast; -20% (active) in the test with MDA-MB-435 melanoma; 29.9% with SW-620 colon; 16% with MCF7 breast; 0.342% (active) in the test on HCT-116 colon. Besides, the growth with HCC-2998 colon was 68.8%; in the test on KM12 colon it was 61.6%.
On to `Nc1nc(SCc2cccnc2)c2ncn(C3OC(CO)C(O)C3O)c2n1` (configuration not stated), for which the growth in the test with T-47D breast was 110%; in the test with BT-549 breast, 98.1%; in the test with MDA-MB-435 melanoma it was 104%; in the test on SW-620 colon, 97.9%; in the test with MCF7 breast, 94.9%; in the test on HCT-116 colon, 93.8%. The figures for the growth with HCC-2998 colon and in the test with KM12 colon were 96.6% and 98.4%, respectively.
With `COc1cccc(/C=C2\Cc3ccccc3C2=O)c1`, the growth in the test on T-47D breast was 100%; in the test on BT-549 breast it was 103%; in the test with MDA-MB-435 melanoma, 96.7%; with SW-620 colon, 104%; in the test on MCF7 breast, 58.8%; in the test on HCT-116 colon, 96.3%. In addition, the growth in the test on HCC-2998 colon is 105%; in the test with KM12 colon, 95.2%.
For the compound `CCOC(=O)CCC(=O)O[C@H]1[C@H](O[C@@H]2[C@@H](C)[C@H](O[C@H]3C[C@@](C)(OC)[C@@H](O)[C@H](C)O3)[C@@H](C)C(=O)O[C@H](CC)[C@@](C)(O)[C@H](O)[C@@H](C)C(=O)[C@H](C)C[C@@]2(C)O)O[C@H](C)C[C@@H]1N(C)C`, the growth in the test on T-47D breast was 97.1%; in the test with BT-549 breast it was 97.3%; in the test with MDA-MB-435 melanoma, 105%; in the test with SW-620 colon it was 107%; in the test on MCF7 breast, 113%; in the test with HCT-116 colon, 99.7%. Also, the growth in the test with HCC-2998 colon was 105%; in the test with KM12 colon, 111%.
On to `CCOC(=O)c1cc2oc(/C=C/c3cc(=O)c4cc(Cl)ccc4o3)cc2[nH]1`, for which the growth in the test on T-47D breast is 68.4%; with BT-549 breast it was 53.5%; in the test with MDA-MB-435 melanoma, 88.2%; in the test with SW-620 colon, 82.5%; in the test with MCF7 breast, 40.2%; with HCT-116 colon, 81.2%. Further, the growth with HCC-2998 colon was 98.1%; in the test with KM12 colon it was 62.8%.
In the case of `CC(C)Cn1cnc2c(NCn3nc(-c4cc(Cl)cc(Cl)c4Cl)n(/N=C/c4ccc(Cl)cc4)c3=S)nc3ccccc3c21`, the growth with T-47D breast is 71.3%; in the test with BT-549 breast, 92.3%; in the test with MDA-MB-435 melanoma it was 110%; with SW-620 colon it was 98.5%; in the test with MCF7 breast, 97.2%; with HCT-116 colon, 66.1%. The growth was 80.6% with HCC-2998 colon and 96.6% with KM12 colon.
In the case of `COc1cc(/C=C/C(=O)c2c(C)n([O-])c3ccc(Cl)cc3[n+]2=O)cc(OC)c1OC`, the growth with T-47D breast was 58.6%; in the test on BT-549 breast, 53.8%; in the test on MDA-MB-435 melanoma it was 84.1%; with SW-620 colon, 82.2%; in the test with MCF7 breast, 42.2%; in the test with HCT-116 colon, 62.6%. In addition, the growth is 106% in the test on HCC-2998 colon and 96.2% in the test on KM12 colon.
In the case of `Nc1ccc2c(c1)C(=O)c1cc(Cl)c(Cl)cc1-2`, the growth with T-47D breast was 91%; in the test with BT-549 breast, 85.2%; in the test on MDA-MB-435 melanoma it was 102%; with SW-620 colon, 101%; in the test with MCF7 breast it was 69.2%; in the test on HCT-116 colon, 93.5%. For the same compound, the growth with HCC-2998 colon is 98%; with KM12 colon, 92.8%.
Consider `O=C(O)c1ccc2cccnc2c1O`, for which the growth in the test with T-47D breast is 10.3%; with BT-549 breast, -16.5% (active); in the test with MDA-MB-435 melanoma it was 10.1%; in the test with SW-620 colon, 26.1%; in the test with MCF7 breast, 10.8%; in the test with HCT-116 colon it was 2.32% (active). Further, the figures for the growth in the test with HCC-2998 colon and in the test on KM12 colon were 10.2% and 15.1%, respectively.
Turning to `O=C1CSC(c2ccccc2O)N1c1nnc(Cn2ccnc2)o1` (configuration not stated), the growth in the test on T-47D breast was 60.6%; in the test on BT-549 breast, 64.5%; in the test with MDA-MB-435 melanoma it was 13.4%; in the test on SW-620 colon, 61.5%; in the test on MCF7 breast it was 47.9%; in the test on HCT-116 colon it was 50.8%. The results for the growth in the test with HCC-2998 colon and in the test on KM12 colon were 67.1% and 45.1%, respectively.
For `COc1cc(/C=N/OC(=O)Nc2ccccc2)cc(OC)c1OC`, the growth in the test on T-47D breast is 100%; with BT-549 breast, 105%; with MDA-MB-435 melanoma, 124%; with SW-620 colon, 108%; in the test with MCF7 breast, 108%; with HCT-116 colon it was 94.3%. Besides, the growth in the test with HCC-2998 colon was 106%; in the test with KM12 colon it was 113%.
